# Assay results: PubChem BioAssay AID651625 (National Center for Advancing Translational Sciences (NCATS), 2012)
# Active and inactive are the calls of the source.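 The calls were made as follows: active = inhibition of at least 60% at a 114 µM dose; inconclusive = inhibition from 30% up to under 60% at that dose; inactive = inhibition under 30% at 114 µM.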
# Molecular target: Ubiquitin carboxyl-terminal hydrolase 5 (Homo sapiens) (UniProt P45974)
# Experiment: Inhibitors of USP1/UAF1: SAR in USP5 diubiquitin SDS-PAGE gel assay
# Conditions: USP5 K63 diubiquitin cleavage, 1 h; series mostly up to 114 µM; inhibition: at the top concentration
# From the text: Deubiquitinating enzymes (DUBs) are a class of enzymes that can cleave isopeptide bond formed between the C-terminal carboxylate of ubiquitin and a lysine side-chain amino group on the target protein. Among them, ubiquitin specific proteases (USPs) constitute the largest DUB family. Human USPs are emerging as promising targets for pharmacological intervention because of their connection to a number of human diseases, including prostate, colon and breast cancer (1, 2), pediatric acute lymphoblastic leukemia (3), and familial cylindromatosis (4). The advantage of inhibiting USPs lies in the potential specificity of therapeutic intervention that can lead to better efficacy and reduce nonspecific side effects. In a collaboration between the University of Delaware and the NIH Chemical Genomics Center, a high-throughput screen assay was developed to screen for USP1/UAF1 inhibitors (5). This assay is a selectivity assay that tested for activity in a USP5 diubiquitin SDS-PAGE gel assay and inactivity is the desired outcome for this assay. […]
# The inhibition assay contains 5 nM USP5, 2 microM K63 linked diubiquitin, and inhibitors at varied concentrations (0.08 microM - 114 microM). […] The intensity of the individual diubiquitin and monoubiquitin band was quantified using Quantity One 4.3.1 (Biorad, Hercules, CA). The percentage of the conversion was determined and used to calculate the reaction rate. […]
# Chain of Ubiquitin carboxyl-terminal hydrolase 5 (Homo sapiens) (P45974 whole entry, looked up): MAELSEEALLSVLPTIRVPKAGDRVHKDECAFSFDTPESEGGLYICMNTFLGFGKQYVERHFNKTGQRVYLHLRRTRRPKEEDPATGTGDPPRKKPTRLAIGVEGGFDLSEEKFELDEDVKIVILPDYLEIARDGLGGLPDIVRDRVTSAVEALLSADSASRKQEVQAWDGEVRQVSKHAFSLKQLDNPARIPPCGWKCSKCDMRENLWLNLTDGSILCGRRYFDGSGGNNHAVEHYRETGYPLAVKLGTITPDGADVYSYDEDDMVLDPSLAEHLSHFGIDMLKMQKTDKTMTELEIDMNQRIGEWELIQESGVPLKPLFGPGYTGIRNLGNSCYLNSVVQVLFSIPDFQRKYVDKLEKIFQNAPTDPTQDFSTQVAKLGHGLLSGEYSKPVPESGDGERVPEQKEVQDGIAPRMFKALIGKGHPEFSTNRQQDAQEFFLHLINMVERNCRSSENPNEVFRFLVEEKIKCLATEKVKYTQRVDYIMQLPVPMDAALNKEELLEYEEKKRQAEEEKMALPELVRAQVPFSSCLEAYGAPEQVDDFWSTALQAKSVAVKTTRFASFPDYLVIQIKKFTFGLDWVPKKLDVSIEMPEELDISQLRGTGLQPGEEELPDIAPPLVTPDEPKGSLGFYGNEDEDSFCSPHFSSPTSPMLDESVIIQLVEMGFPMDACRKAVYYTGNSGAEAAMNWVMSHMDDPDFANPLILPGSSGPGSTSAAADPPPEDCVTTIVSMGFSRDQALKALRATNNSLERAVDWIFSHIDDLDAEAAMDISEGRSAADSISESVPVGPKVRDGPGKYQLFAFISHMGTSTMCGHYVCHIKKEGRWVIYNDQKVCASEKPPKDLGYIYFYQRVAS
row,Compound,inhibition
1,Cc1cnc(-c2ccccc2C(C)C)nc1NCc1ccc(-n2ccnn2)cc1,2% (inactive)
